# Reference: publication PMC7862700, “An all-to-all approach to the identification of sequence-specific readers for epigenetic DNA modifications on cytosine”
# How the values were obtained:
# Experiment in all cases: DAPPL (digital affinity profiling via proximity ligation, sequencing); 10 mM Tris-HCl pH 7.5, 50 mM NaCl, 1 mM DTT, 4% glycerol, room temperature, 30 min; GST-TFs on glutathione beads, 16-mer random dsDNA library, 0.1% formaldehyde crosslink after washing; high values mean tight binding
# [1] = biological target: T1, FLI1 (Homo sapiens, UniProt Q01543 1-452); conditions: protein: recombinant; tags: N-terminal GST; dsDNA, one strand shown
# T1 sequence: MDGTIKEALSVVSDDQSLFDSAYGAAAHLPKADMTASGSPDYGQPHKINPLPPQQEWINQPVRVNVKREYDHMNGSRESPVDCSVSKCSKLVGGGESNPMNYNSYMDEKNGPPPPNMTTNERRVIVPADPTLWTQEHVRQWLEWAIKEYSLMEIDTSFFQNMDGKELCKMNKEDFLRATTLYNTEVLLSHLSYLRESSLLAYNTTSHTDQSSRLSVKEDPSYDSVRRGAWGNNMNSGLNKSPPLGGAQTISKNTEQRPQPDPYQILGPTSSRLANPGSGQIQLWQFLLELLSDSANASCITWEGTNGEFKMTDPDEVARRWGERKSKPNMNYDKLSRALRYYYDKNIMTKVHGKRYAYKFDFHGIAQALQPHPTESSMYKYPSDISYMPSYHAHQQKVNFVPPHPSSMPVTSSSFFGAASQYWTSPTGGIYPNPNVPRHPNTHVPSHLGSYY
# Summary of the method: (§1)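 Sequencing on an Illumina NextSeq500 followed washing, crosslinking with 0.1% formaldehyde, proximity ligation (BsaI/T4 ligase, 1 h, 37 °C) and PCR amplification of pools that had been incubated for 30 min at room temperature with 200 nmole of a random double-stranded 16-mer DNA library in Tris/NaCl/DTT/glycerol buffer. Each pool held DNA-barcoded human transcription factors, expressed in yeast as GST fusions and captured on glutathione beads, plus a tag-only sample. Binding signal is a hexamer's read frequency for a factor divided by its frequency in the tag-only sample.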
# [2] = biological target: T2, ELK1 (Homo sapiens, UniProt P19419 1-428); conditions: protein: recombinant; tags: N-terminal GST; dsDNA, one strand shown
# T2 sequence: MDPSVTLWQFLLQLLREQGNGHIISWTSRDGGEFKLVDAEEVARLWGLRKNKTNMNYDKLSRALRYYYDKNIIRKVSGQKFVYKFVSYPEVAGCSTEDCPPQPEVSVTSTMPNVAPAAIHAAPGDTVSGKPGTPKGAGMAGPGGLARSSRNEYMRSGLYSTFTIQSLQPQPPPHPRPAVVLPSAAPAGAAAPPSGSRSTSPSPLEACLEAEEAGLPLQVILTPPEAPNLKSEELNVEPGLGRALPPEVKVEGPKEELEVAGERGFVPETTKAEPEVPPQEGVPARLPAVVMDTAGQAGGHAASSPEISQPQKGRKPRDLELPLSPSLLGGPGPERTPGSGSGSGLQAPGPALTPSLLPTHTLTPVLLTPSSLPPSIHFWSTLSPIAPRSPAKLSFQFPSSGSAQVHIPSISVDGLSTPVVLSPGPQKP
# Summary of the method: as §1
# [3] = biological target: T3, GABPA (Homo sapiens, UniProt Q06546 1-454); conditions: protein: recombinant; tags: N-terminal GST; dsDNA, one strand shown
# T3 sequence: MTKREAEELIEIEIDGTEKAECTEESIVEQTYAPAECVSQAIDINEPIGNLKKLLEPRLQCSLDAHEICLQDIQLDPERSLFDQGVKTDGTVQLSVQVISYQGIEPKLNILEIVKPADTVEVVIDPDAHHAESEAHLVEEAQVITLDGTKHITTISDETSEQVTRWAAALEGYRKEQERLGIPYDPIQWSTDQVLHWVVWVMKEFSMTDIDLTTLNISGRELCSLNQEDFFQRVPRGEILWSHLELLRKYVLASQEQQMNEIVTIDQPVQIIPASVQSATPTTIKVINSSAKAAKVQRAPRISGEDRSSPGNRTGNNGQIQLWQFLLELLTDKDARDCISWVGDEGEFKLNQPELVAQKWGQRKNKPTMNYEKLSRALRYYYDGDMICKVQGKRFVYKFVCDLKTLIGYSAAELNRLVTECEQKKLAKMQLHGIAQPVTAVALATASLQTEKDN
# Summary of the method: as §1
# [4] = biological target: T4, ERG (Homo sapiens, UniProt P11308 1-479); conditions: protein: recombinant; tags: N-terminal GST; dsDNA, one strand shown
# T4 sequence: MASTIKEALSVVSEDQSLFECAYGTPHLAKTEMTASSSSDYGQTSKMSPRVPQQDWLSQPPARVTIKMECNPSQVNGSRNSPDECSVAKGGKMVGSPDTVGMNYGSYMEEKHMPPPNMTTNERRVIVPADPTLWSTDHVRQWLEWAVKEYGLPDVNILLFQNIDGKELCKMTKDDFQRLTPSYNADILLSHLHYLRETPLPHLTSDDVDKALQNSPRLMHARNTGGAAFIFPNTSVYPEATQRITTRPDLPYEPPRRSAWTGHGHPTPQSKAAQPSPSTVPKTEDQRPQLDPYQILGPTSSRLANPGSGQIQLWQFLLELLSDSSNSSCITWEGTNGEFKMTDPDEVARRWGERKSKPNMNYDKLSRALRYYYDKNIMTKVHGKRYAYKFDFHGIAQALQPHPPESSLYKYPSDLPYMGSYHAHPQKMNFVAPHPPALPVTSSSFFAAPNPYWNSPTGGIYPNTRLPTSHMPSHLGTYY
# Summary of the method: as §1
# [5] = biological target: ELF1 (Homo sapiens, UniProt P32519 1-619); conditions: protein: recombinant; tags: N-terminal GST; dsDNA, one strand shown
# Chain of ELF1 (P32519 whole entry): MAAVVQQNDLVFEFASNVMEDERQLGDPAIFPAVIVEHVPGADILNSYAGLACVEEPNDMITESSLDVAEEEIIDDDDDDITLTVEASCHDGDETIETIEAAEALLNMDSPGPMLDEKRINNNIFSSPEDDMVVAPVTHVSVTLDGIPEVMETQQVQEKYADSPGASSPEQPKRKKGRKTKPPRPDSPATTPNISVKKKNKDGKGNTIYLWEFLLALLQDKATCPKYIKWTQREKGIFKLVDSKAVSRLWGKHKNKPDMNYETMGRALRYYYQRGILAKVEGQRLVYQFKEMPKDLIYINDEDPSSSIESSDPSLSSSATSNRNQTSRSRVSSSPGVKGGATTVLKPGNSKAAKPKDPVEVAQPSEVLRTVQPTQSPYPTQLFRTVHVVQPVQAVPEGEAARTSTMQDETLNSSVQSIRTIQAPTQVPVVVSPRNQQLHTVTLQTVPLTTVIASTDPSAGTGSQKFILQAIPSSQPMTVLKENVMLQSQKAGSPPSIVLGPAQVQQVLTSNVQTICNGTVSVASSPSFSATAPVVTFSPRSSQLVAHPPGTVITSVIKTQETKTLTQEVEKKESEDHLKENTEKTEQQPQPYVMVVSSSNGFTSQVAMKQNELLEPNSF
# Summary of the method: as §1
# [6] = biological target: T5, EHF (Homo sapiens, UniProt Q9NZC4 1-300); conditions: protein: recombinant; tags: N-terminal GST; dsDNA, one strand shown
# T5 sequence: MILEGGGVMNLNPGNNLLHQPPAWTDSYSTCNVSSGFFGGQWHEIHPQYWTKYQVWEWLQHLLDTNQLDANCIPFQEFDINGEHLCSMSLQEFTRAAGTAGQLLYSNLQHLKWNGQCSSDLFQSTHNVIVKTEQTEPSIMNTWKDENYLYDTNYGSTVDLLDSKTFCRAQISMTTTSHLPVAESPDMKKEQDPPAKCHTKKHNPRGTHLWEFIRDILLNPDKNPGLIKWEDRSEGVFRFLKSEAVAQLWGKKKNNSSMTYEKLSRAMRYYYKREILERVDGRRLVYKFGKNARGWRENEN
# Summary of the method: as §1
# [7] = biological target: SPI1 (Homo sapiens, UniProt P17947 1-270); conditions: protein: recombinant; tags: N-terminal GST; dsDNA, one strand shown
# Summary of the method: as §1
# [8] = biological target: SPIB (Homo sapiens, UniProt Q01892 1-262); conditions: protein: recombinant; tags: N-terminal GST; dsDNA, one strand shown
# Chain of SPIB (Q01892 whole entry): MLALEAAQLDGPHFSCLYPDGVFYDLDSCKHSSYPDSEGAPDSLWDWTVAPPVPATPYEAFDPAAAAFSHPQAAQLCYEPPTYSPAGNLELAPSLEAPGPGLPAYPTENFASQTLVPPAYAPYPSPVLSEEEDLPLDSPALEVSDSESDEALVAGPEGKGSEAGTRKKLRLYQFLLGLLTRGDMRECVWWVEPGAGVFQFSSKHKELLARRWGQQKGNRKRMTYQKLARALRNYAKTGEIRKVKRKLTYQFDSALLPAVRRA
# Summary of the method: as §1
# [9] = biological target: T6, ELK3 (Homo sapiens, UniProt P41970 1-407); conditions: protein: recombinant; tags: N-terminal GST; dsDNA, one strand shown
# T6 sequence: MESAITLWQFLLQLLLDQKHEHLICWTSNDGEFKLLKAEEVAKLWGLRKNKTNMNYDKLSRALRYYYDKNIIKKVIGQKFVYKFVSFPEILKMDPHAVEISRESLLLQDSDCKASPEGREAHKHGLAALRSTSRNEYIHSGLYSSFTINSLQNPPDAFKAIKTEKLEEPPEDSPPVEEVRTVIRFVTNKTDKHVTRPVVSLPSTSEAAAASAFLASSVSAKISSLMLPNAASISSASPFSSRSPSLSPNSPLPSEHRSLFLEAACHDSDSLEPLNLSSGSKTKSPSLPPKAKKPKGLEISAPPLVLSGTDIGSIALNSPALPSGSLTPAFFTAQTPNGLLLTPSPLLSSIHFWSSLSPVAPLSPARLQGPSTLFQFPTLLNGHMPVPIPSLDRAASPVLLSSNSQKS
# Summary of the method: as §1
# [10] = biological target: T7, FEV (Homo sapiens, UniProt Q99581 1-238); conditions: protein: recombinant; tags: N-terminal GST; dsDNA, one strand shown
# T7 sequence: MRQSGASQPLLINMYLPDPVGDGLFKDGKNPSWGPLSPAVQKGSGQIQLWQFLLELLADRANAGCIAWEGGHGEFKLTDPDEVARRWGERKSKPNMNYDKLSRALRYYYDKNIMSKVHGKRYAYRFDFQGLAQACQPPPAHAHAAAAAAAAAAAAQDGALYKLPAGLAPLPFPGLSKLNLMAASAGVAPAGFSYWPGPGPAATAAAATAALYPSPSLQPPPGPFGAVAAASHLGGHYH
# Summary of the method: as §1
# [11] = biological target: ETV5 (Homo sapiens, UniProt P41161 1-510); conditions: protein: recombinant; tags: N-terminal GST; dsDNA, one strand shown
# Chain of ETV5 (P41161 whole entry): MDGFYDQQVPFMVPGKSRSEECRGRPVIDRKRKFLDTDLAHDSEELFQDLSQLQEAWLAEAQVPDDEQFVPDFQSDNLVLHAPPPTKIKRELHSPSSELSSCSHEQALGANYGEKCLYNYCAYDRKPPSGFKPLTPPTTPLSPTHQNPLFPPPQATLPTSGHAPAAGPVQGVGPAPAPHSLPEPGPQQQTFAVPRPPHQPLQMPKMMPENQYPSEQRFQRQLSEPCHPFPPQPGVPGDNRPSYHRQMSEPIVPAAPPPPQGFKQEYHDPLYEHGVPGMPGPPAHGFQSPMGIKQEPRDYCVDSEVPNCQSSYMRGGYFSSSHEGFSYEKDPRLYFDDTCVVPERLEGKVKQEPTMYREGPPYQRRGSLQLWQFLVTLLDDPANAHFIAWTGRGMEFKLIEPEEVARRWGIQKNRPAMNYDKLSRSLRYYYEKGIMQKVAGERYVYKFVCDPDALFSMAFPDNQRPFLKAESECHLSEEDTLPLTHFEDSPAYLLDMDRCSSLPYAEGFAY
# Summary of the method: as §1
# [12] = biological target: HSF1 (Homo sapiens, UniProt Q00613 1-529); conditions: protein: recombinant; tags: N-terminal GST; chain copies: 3; dsDNA, one strand shown
# Chain of HSF1 (Q00613 whole entry): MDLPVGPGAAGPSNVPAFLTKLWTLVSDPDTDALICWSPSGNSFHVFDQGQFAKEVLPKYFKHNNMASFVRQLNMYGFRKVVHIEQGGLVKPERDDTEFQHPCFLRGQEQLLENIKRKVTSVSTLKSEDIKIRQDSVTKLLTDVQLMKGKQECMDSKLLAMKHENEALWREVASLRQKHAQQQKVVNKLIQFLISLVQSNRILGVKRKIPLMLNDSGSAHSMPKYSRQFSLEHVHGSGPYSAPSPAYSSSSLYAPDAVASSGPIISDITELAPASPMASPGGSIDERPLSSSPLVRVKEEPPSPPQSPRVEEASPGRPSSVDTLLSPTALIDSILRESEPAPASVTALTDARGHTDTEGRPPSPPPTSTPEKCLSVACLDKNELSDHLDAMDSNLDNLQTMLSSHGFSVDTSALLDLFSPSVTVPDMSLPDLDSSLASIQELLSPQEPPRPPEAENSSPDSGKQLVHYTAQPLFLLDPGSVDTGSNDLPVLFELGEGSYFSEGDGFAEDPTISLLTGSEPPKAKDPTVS
# Summary of the method: as §1
# [13] = biological target: T8, SPIC (Homo sapiens, UniProt Q8N5J4 1-248); conditions: protein: recombinant; tags: N-terminal GST; dsDNA, one strand shown
# T8 sequence: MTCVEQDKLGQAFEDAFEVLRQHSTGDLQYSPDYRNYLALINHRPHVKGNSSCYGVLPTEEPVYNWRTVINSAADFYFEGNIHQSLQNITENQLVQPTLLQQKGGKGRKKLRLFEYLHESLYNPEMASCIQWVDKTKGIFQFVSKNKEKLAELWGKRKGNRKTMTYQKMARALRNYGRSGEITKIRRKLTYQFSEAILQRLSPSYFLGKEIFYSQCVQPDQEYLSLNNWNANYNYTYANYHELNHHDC
# Summary of the method: as §1
# [14] = biological target: ELF4 (Homo sapiens, UniProt Q99607 1-663); conditions: protein: recombinant; tags: N-terminal GST; dsDNA, one strand shown
# Chain of ELF4 (Q99607 whole entry): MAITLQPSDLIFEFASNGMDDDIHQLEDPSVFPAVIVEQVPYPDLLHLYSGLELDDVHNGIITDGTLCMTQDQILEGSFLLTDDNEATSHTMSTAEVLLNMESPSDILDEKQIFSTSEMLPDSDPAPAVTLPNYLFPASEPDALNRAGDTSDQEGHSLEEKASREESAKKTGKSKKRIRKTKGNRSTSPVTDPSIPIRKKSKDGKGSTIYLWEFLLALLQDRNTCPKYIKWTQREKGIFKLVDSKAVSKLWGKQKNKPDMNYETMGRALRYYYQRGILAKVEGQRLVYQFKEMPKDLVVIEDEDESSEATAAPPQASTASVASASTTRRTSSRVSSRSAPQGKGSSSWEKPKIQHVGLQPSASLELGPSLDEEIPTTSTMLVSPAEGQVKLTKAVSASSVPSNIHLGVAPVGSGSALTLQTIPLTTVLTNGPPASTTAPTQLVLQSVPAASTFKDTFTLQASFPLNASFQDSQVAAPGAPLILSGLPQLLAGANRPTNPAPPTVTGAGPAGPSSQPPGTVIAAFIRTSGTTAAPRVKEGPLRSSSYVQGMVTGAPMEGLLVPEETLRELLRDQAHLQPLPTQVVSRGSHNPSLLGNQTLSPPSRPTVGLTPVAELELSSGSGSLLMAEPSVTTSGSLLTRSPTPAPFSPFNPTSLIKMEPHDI
# Summary of the method: as §1
# [15] = biological target: T9, ELK4 (Homo sapiens, UniProt P28324-2 1-405); conditions: protein: recombinant; tags: N-terminal GST; dsDNA, one strand shown
# T9 sequence: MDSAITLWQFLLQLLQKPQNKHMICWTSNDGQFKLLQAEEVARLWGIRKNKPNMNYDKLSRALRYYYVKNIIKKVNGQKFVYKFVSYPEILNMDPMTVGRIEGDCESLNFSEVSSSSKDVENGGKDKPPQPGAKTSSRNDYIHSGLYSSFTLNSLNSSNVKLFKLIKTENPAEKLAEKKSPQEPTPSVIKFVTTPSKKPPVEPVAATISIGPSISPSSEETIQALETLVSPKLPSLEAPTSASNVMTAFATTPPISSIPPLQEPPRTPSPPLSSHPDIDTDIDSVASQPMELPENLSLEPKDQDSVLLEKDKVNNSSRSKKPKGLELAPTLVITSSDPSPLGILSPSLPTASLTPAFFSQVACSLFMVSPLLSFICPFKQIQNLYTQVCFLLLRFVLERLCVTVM
# Summary of the method: as §1
# [16] = biological target: T10, ETV2 (Homo sapiens, UniProt O00321 1-342); conditions: protein: recombinant; tags: N-terminal GST; dsDNA, one strand shown
# T10 sequence: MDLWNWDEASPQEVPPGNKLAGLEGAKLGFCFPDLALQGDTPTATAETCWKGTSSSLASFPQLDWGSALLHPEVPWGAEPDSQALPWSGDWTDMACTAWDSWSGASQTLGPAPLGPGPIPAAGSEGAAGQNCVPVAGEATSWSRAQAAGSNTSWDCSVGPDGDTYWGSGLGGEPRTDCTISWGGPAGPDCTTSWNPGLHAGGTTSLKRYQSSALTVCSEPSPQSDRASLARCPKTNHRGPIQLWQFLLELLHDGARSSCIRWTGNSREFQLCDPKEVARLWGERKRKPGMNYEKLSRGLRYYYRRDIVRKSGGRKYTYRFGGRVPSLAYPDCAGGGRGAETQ
# Summary of the method: as §1
# [17] = biological target: T11, ELF3 (Homo sapiens, UniProt P78545 1-371); conditions: protein: recombinant; tags: N-terminal GST; dsDNA, one strand shown
# T11 sequence: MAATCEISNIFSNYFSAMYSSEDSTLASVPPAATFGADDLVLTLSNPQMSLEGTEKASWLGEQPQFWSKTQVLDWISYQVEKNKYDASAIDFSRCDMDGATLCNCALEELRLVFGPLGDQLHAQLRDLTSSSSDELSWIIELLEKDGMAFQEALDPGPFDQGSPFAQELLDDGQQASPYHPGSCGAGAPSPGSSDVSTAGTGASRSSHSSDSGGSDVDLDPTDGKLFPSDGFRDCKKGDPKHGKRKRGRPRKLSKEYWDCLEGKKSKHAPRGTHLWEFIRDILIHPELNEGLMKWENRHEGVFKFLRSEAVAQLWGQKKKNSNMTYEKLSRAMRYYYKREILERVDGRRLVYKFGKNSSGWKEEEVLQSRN
# Summary of the method: as §1
# [18] = biological target: CRX (Homo sapiens, UniProt O43186 1-299); conditions: protein: recombinant; tags: N-terminal GST; dsDNA, one strand shown
# Chain of CRX (O43186 whole entry): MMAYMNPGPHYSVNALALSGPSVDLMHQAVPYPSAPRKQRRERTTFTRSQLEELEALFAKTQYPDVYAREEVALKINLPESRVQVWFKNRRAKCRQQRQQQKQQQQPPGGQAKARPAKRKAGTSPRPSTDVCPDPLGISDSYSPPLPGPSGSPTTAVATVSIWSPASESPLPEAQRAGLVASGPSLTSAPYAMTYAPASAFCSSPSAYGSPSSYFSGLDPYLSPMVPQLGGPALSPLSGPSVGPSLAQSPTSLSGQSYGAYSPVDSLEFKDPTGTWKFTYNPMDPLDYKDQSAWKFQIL
# Summary of the method: as §1
# [19] = biological target: ETV1 (Homo sapiens, UniProt P50549 1-477); conditions: protein: recombinant; tags: N-terminal GST; dsDNA, one strand shown
# Chain of ETV1 (P50549 whole entry): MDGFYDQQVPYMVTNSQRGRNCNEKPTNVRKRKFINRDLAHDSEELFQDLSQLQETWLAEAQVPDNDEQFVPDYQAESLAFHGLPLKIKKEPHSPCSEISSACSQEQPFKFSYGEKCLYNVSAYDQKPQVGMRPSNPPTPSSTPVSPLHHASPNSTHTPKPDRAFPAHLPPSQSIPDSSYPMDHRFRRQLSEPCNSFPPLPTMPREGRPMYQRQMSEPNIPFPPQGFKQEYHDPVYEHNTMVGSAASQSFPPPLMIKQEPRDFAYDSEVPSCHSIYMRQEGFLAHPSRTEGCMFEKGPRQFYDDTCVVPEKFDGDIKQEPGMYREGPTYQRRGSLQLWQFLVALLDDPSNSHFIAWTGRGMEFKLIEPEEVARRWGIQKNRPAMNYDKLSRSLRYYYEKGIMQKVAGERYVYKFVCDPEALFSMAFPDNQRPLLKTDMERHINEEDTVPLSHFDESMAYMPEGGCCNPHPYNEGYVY
# Summary of the method: as §1
sequence,measurement,setting,value
GCTATT,binding signal,[1],"1.33 fold enrichment (6-mer frequency, TF over GST control)"
same,binding signal,[2],"1.34 fold enrichment (6-mer frequency, TF over GST control)"
same,binding signal,[3],"1.36 fold enrichment (6-mer frequency, TF over GST control)"
same,binding signal,[4],"1.3 fold enrichment (6-mer frequency, TF over GST control)"
same,binding signal,[5],"1.26 fold enrichment (6-mer frequency, TF over GST control)"
same,binding signal,[6],"1.39 fold enrichment (6-mer frequency, TF over GST control)"
same,binding signal,[7],"1.3 fold enrichment (6-mer frequency, TF over GST control)"
same,binding signal,[8],"1.28 fold enrichment (6-mer frequency, TF over GST control)"
same,binding signal,[9],"1.39 fold enrichment (6-mer frequency, TF over GST control)"
same,binding signal,[10],"1.29 fold enrichment (6-mer frequency, TF over GST control)"
same,binding signal,[11],"1.3 fold enrichment (6-mer frequency, TF over GST control)"
same,binding signal,[12],"1.22 fold enrichment (6-mer frequency, TF over GST control)"
same,binding signal,[13],"1.38 fold enrichment (6-mer frequency, TF over GST control)"
same,binding signal,[14],"1.38 fold enrichment (6-mer frequency, TF over GST control)"
same,binding signal,[15],"1.56 fold enrichment (6-mer frequency, TF over GST control)"
same,binding signal,[16],"1.41 fold enrichment (6-mer frequency, TF over GST control)"
same,binding signal,[17],"1.45 fold enrichment (6-mer frequency, TF over GST control)"
same,binding signal,[18],"1.38 fold enrichment (6-mer frequency, TF over GST control)"
same,binding signal,[19],"1.3 fold enrichment (6-mer frequency, TF over GST control)"
